Assay outcomes from PubChem BioAssay.
mHTT CaM bind: inhibitors of human mutant huntingtin-calmodulin interaction | inhibition, % at 15 µM | P42858 | AlphaScreen His-mHTT/GST-CaM binding, luminescence | 3.6% of 190,000 active | AID 1671202
Pf apPOL block: Pf-apPOL DNA polymerase inhibition; 0.25% of 210,000 active; Recombinant Pf-apPOL, molecular beacon fluorescence, 1.5 h; AID 1794808; inhibition, % at 10 µM
Numbers stand for hits; i = inactive; nt = no result shown; ! = not confirmed by another sample. Only some compounds are listed: those with a hit (about 3.5% of all), similar ones and a draw of the others. Cut-off read from the data, not from the text of the source: active = inhibition above about 50%; inactive = the rest.

SMILES	mHTT CaM bind	Pf apPOL block
COc1ccc(S(=O)(=O)Nc2ccc(S(=O)(=O)Nc3cc(C)ccc3C)cc2)cc1OC	i	i
Cc1ccc(C2Oc3ccccc3C3=C2C(c2ccc(F)cc2)n2ncnc2N3)cc1 (stereo not drawn)	i	i
COc1cccc(C2=NC(C)(C(C)C)NC(c3ccccc3O)C2)c1 (stereo not drawn)	70.0	i
CCN(CCNC(=O)C1CCCN(c2cn[nH]c(=O)c2)C1)Cc1ccccc1 (stereo not drawn)	i	i
Cn1cc2c3c(cccc31)CN(C(=O)c1ccccc1F)CC2	i	i
COc1ccc(C2CC(C(F)(F)F)n3nc(C(=O)N(C)Cc4ccccc4)c(Cl)c3N2)cc1 (stereo not drawn)	89.0	i
O=C(Nc1ccc(OCc2ccccc2)cc1)N1CCN(CCc2ccncc2)CC1	nt	i
O=C1CCC[C@H]2C[C@H](NCCc3ccncc3)CC[C@]23CCCN13	77	i
CSc1nnc2c(n1)OC(/C=C/c1ccco1)Nc1ccc(Br)cc1-2 (stereo not drawn)	92	i
CC(C)c1ccc(OCC(O)CN2CCN(c3ccccc3F)CC2)cc1 (stereo not drawn)	i	i
O=C(NCCCN1CCCC1)c1cc2n(n1)CCCN(Cc1ccc(Cl)cc1)C2=O	52	i
CCN1CCN(CC(=O)N2N=C(c3ccc(F)cc3)CC2c2cccn2C)CC1 (stereo not drawn)	98	i
Cc1cccc(NC(=O)CN2CCC3(CC2)N=C(c2ccc(F)cc2)C(=O)N3)c1	i	i
O=c1c(-c2ccc(Br)cc2)coc2cc(O)cc(O)c12	52	i
N#CC1=C(N)N(c2cccc(Br)c2)C2=C(C(=O)CCC2)C1c1cccs1 (stereo not drawn)	68.0	i
O=C(O)c1cc(Cl)c(Cl)cc1C(=O)Nc1cccnc1	i	54.7
O=C(CSc1nnnn1-c1ccccc1)NCCc1ccccc1	i	i
COc1cccc(C(=O)Oc2cc(C)[nH]c(=O)c2[N+](=O)[O-])c1OC	i	i
c1ccc(CNc2nc(-c3ccccn3)cs2)cc1	100.2	i
Cc1c(C#N)sc2nc(-c3ccccc3)nc(N=CN(C)C)c12	i	i
Cc1cc(F)ccc1NC(=O)C1CCCN(C(=O)c2ccccc2F)C1 (stereo not drawn)	i	i
COc1cccc(OCCCOc2ccc(C=O)cc2OC)c1	i	i
O=C(C1CCCN(C(=O)C2CCC2)C1)N1CCCC1 (stereo not drawn)	i	i
O=C(CSc1nc(-c2ccccc2)c(-c2ccccc2)o1)N1CCOCC1	56!	i
O=C(c1ccccc1)N1CCCC(c2ccnc(-c3ccccc3)n2)C1 (stereo not drawn)	i	i
SMILES	mHTT CaM bind	Pf apPOL block
Cc1ccccc1C(=O)CC(=O)c1ccccc1O	50.2	i
CN(c1ccc(C(=O)Nc2cccc([N+](=O)[O-])c2)cc1)S(=O)(=O)c1ccccc1	i	i
COCC(C)(O)CNC(=O)NC1CCCCC1 (stereo not drawn)	i	i
COCCNC(=O)C1CCCc2c1[nH]c1ccccc21 (stereo not drawn)	i	i
O=C(c1cc2ccccc2[nH]1)N1CC2CN(S(=O)(=O)c3cccc(F)c3)CC(C1)O2	i	i
Cc1cccc(CC(=O)NCCC2CCN(C(=O)c3ccccc3)CC2)c1	i	i
COc1ccccc1-n1c(SCC(=O)Nc2cccc(C)c2C)nc2c(c1=O)SCC2	i	i
COc1ccc(-c2ccc(N(C)C)cc2)cc1[C@H]1[C@@H]2C=CCC[C@@]2(C)C(=O)N1Cc1ccccc1	73	i
N=c1nc(N)nc2scc(-c3ccc(F)cc3)n[n+]1-2	i	nt
Cc1sc2ccn(CC(C)C)c(=O)c2c1C(=O)N1CCCC(C)C1 (stereo not drawn)	i	i
CSc1nnc2c(n1)OC(c1ccc(Br)s1)N(C(C)=O)c1ccccc1-2 (stereo not drawn)	71	i
CC1=NN(c2ccc(Cl)c(Cl)c2)C(=O)/C1=C/c1ccc(-c2ccc3c(c2)C(=O)OC3)o1	i	i
CC(=O)N1CCc2sc(S(=O)(=O)N3CCN(c4ccccc4Cl)CC3)cc2C1	81	i
CCn1cc(/C=C2\C(=O)NC(=O)N(c3ccc(C)cc3)C2=O)c2ccccc21	53	i
CCNc1cc(N2CCC(CCC(=O)Nc3ccc(OC)c(OC)c3)CC2)ncn1	i	i
CC1CCN(c2nccc(C(=O)N3CCN(c4cccc(Cl)c4)CC3)n2)CC1	i	i
Cc1nc2sccn2c1-c1csc(Nc2ccccn2)n1	i	i
COc1cc(OC)c(CNc2ccc3c(c2)OCO3)cc1Br	100	i
CC1(CC(=O)Nc2ccccc2)NN=C(c2ccccc2)S1 (stereo not drawn)	73.0	i
CN1C(=O)C2CCCCN2c2ccc(C(=O)N3CCC(Cc4ccccc4)CC3)cc21 (stereo not drawn)	87	i
Nc1nc(-c2cc3cc(Cl)cc(Cl)c3oc2=O)cs1	i	i
COc1ccc(C(=O)ON=C2C=CC(=O)C=C2)cc1	53	i
O=S(=O)(c1ccc(Cl)cc1)n1ccc(-c2ccc(Br)s2)n1	nt	i
C=CCN1C(=O)C(O)(CC(=O)c2ccc([N+](=O)[O-])cc2)c2ccccc21 (stereo not drawn)	i	i
Cc1ccc(C)c2c(N)c3c(nc12)CCCCC3	i	i
SMILES	mHTT CaM bind	Pf apPOL block
N#CC1=C(N)C(C#N)(C#N)C(c2ccc(O)cc2)C2CCCC=C12 (stereo not drawn)	i	i
Cc1ccc(NC(=O)N2CCC(n3cnc4ccc(Cl)cc4c3=O)CC2)cc1F	i	i
Cc1ccc(C(=O)N2CCC(CCNS(=O)(=O)c3cc(C)c(C)cc3C)CC2)cc1	i	i
Cc1ccc(C2C3=C(Nc4ncnn42)c2ccccc2OC3c2ccc(F)cc2)cc1 (stereo not drawn)	51.0	i
N#CC1=C(N)N(c2ccc(Br)cc2F)C2=C(C(=O)CCC2)C1c1ccsc1 (stereo not drawn)	i	i
Cc1ccc(C(=O)Nc2ccc3c(N4CCCCC4)ncnc3c2)c(C)c1	i	i
Cc1ccccc1C(=O)Nc1cccc(N=Cc2cc(Cl)cc([N+](=O)[O-])c2O)c1	i	i
COC(=O)c1ccc(NC(=O)CSc2nnc3n2CCN3c2ccc(C)cc2)cc1	i	i
O=C1CCC[C@@H]2C[C@@]3(C[C@@H]4CCN1[C@H]24)Nc1cc(Cl)ccc1NC3=NC1CCCCC1	i	i
c1ccc2c(N3CCN(c4ncnc5ccccc45)CC3)ncnc2c1	i	56.8
Cc1ccc(-c2c(C#N)c(N)n3c(nc4ccccc43)c2C#N)cc1	i	i
Cc1nnc(NC(=O)c2ccc(S(=O)(=O)NCc3ccc4c(c3)OCO4)o2)s1	100	i
COc1ccc(C(Nc2cc(C)ccn2)c2ccc3cccnc3c2O)cc1O (stereo not drawn)	100	i
Nc1ccc(-c2nc3ccc(N)cc3[nH]2)cc1	i	i
Cc1ccc(S(=O)(=O)N=C2C=C(Nc3cccc(C(=O)O)c3)C(=O)c3ccccc32)c(C)c1	86	i
Cc1ccc(NC(=O)C2CC(=O)N(c3cc(C)cc(C)c3)C2)cc1 (stereo not drawn)	i	i
CCCN1C(=O)Cc2cc(C(=O)N3CCN(c4ccccn4)CC3)ccc21	i	i
Cc1nn(-c2ccccc2)c2nc(N3CCC(NC(=O)C4CCCCC4)CC3)sc12	i	i
COc1ccc2c3c(ccc2c1)-c1[nH]c2ccccc2c1CC3	i	nt
O=C(NCc1cccnc1-c1ccccc1)c1ccc2c(c1)OCO2	i	i
CCCNC(=O)c1nc2ccccn2c1-c1ccc(F)cc1	i	i
N=C1S/C(=C\c2ccc(-c3ccc(F)c(Cl)c3)o2)C(=O)N1c1nccs1	i	i
CN(CC(=O)Nc1ccc2c(c1)OCCO2)S(=O)(=O)c1cccc2cnccc12	i	i
COCCOCC1CCN(C(=O)Nc2ccc3c(c2)OCO3)CC1	i	i
CC(=O)Nc1cc(C(=O)NC2CCCC2)c2ccc(C)nc2c1	100	i
